Experimental data taken from PubChem BioAssay.
Active and inactive are the calls of the source. Unless noted, the rule behind the calls is not given here.

Columns and labels:
[1] = compounds binding Alexa647 anti-His antibody – biochemical, small-molecule microarray, 635 nm fluorescence, artefact control for SMM control protein annotation, primary screen (AID 1128); conditions: higher = more signal;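 note: score merges feature fluorescence with signal-to-noise for each printed compound spot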
[2] = system: Human papillomavirus type 1a E7 protein (residues 1-88); assay: HPV1a E7 small-molecule binders, primary screen, biochemical, small-molecule microarray, residues 1-88, 635 nm (AID 1129); conditions: small-molecule microarray binding, fluorescence 635 nm; higher = more signal
[3] = biological target: Focal adhesion kinase 1 (Homo sapiens) (UniProt Q05397); assay: PTK2 protein binding on printed compound slides – biochemical, small-molecule microarray, 635/667 nm fluorescence, BSA, DTT, primary screen (AID 1130); conditions: 635 nm fluorescence, higher = more signal;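 note: composite of spot emission at 667 nm and signal to noise over triplicate slides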
Sequence of Focal adhesion kinase 1 (Homo sapiens) (Q05397 whole entry, looked up): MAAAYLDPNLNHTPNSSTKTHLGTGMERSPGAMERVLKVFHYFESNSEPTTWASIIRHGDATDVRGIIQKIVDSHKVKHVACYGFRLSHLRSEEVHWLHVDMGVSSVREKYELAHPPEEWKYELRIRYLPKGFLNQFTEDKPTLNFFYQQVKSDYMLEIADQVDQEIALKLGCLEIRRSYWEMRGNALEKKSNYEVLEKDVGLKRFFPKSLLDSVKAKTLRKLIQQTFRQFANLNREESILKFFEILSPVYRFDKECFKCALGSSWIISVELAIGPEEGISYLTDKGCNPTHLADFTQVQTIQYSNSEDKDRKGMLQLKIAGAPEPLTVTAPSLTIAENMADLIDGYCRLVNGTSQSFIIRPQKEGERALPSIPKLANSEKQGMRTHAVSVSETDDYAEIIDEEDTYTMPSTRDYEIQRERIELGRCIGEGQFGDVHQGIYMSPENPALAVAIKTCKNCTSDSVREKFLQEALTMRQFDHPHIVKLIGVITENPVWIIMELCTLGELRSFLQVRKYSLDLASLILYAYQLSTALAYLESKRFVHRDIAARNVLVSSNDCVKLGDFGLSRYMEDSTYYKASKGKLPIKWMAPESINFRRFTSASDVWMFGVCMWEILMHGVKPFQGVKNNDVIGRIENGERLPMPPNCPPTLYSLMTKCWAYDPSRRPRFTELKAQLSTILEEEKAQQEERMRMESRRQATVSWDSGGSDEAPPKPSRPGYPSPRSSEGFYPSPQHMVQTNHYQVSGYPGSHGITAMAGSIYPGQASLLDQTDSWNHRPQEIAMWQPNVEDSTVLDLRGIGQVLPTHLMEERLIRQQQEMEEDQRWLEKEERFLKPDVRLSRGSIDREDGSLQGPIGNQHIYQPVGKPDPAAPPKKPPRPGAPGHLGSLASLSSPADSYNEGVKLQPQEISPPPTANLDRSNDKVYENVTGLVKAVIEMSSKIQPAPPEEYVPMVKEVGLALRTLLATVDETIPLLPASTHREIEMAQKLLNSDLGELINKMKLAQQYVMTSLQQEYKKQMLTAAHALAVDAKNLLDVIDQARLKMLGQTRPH

[4] = system: Fibrinogen (Alexa647-labelled); assay: Alexa647-fibrinogen binding to printed small molecules – biochemical, small-molecule microarray, 635/667 nm fluorescence, artefact control for SMM control-protein annotation, profiling panel (AID 1131); conditions: fibrinogen-A647 binding fluorescence, higher = more signal;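 note: z-score merges 667 nm fluorescence with per-spot signal-to-noise over triplicate slides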
[5] = biological target: Follistatin (Homo sapiens) (UniProt P19883); assay: FST protein binding to printed compounds – biochemical, small-molecule microarray, 635/667 nm fluorescence, primary screen (AID 1132); conditions: 635 nm fluorescence, higher = more signal
Sequence of Follistatin (Homo sapiens) (P19883 whole entry, looked up): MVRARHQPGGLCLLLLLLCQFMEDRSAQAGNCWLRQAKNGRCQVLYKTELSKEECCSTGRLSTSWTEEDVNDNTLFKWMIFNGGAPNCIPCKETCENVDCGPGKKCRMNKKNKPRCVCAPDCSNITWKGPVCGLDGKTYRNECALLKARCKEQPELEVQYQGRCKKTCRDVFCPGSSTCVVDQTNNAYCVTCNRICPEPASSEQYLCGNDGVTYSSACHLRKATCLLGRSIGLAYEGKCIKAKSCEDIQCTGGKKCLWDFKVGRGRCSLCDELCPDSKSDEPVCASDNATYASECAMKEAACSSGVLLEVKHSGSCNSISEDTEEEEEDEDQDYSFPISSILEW

[6] = biological target: Fibroblast growth factor 2 (Homo sapiens) (UniProt P09038); assay: basic fibroblast growth factor binding to printed compounds – biochemical, small-molecule microarray, 635/667 nm fluorescence, primary screen (AID 1133); conditions: FGF2, fluorescence 635/667, higher = more signal
Sequence of Fibroblast growth factor 2 (Homo sapiens) (P09038 whole entry, looked up): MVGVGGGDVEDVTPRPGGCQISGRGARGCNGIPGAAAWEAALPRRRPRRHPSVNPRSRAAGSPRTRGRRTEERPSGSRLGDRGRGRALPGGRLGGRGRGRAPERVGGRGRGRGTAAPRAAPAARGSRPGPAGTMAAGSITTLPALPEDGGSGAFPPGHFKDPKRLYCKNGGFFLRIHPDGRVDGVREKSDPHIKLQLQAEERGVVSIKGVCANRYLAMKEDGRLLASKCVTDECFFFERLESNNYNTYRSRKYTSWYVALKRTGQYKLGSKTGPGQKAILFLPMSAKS

[7] = JC-1 mitochondrial potential readout, lung cancer cells – cell-based, A549, JC-1 fluorescence, basal, 24 h, 100 nL, profiling panel (AID 1138); conditions: higher = more signal;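 note: A549 lung adenocarcinoma cells under basal conditions with no added stimulus; test concentration not given here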
Lefty1 = Lefty1 protein binding to printed compounds – biochemical, small-molecule microarray, 635/667 nm fluorescence, primary screen (AID 1139); conditions: fluorescence 635/667, higher = more signal
[8] = system: wheat germ agglutinin (Triticum aestivum), Alexa647-labelled; assay: Alexa647-WGA lectin binding to printed small molecules – biochemical, small-molecule microarray, 635/667 nm fluorescence, artefact control for SMM control-protein annotation, profiling panel (AID 1140); conditions: WGA-A647 binding, 635 nm fluorescence, higher = more signal;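 note: score merges 667 nm feature emission with signal to noise over triplicate slides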
[9] = biological target: Luciferin 4-monooxygenase (Photinus pyralis) (UniProt P08659); assay: inhibition of purified Photinus pyralis luciferase – biochemical, luminescence, purified enzyme, 2006 set, primary screen (AID 1141); conditions: purified firefly luciferase, SteadyGlo luminescence, 30 min; higher = more signal, called active from +8 up or from −8 down;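 note: cell-free assay with purified firefly luciferase at 100 ng per well in PBS; test concentration not given here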
Sequence of Luciferin 4-monooxygenase (Photinus pyralis) (P08659 whole entry, looked up): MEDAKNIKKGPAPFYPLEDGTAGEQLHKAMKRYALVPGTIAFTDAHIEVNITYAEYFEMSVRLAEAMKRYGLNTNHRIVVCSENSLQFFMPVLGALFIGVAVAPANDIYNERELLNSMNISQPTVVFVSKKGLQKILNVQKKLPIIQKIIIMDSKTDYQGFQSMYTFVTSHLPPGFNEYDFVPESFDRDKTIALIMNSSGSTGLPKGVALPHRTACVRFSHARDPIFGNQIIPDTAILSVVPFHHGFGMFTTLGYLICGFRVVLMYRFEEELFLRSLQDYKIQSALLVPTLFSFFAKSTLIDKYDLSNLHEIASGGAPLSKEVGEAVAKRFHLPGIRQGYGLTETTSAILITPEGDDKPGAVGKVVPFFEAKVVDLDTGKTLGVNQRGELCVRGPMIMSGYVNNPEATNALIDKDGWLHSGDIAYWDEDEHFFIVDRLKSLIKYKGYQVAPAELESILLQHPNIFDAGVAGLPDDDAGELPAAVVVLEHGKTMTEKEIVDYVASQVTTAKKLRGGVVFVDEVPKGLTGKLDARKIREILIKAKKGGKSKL

[10] = system: Wnt5a (protein binding on small-molecule microarray); assay: small molecules binding Wnt5a protein – biophysical, small-molecule microarray, 635/667 nm fluorescence, primary screen (AID 1142); conditions: 635 nm fluorescence, higher = more signal;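 note: fluorescence read at 667 nm with signal to noise per printed feature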
[11] = ATP-based viability of Huh7 replicon cells – cell-based, CellTiter-Glo luminescence, basal, 48 h, cytotoxicity control for HCV replication inhibitor project, primary screen (AID 1143); conditions: higher = more signal, called active from +8 up or from −8 down;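 note: Huh7 hepatoma cells carrying a hepatitis C replication reporter with no stimulus; test concentration not given here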
[12] = Pseudomonas biofilm growth suppression – PAO1 strain, BacTiter-Glo luminescence, LB-PBS, primary screen (AID 1144); conditions: P. aeruginosa PAO1 biofilm, 12 h, higher = more signal
[13] = basal CRE-LacZ reporter activity in PC12 – cell-based, unstimulated, primary screen (AID 1145); conditions: no forskolin, luminescence, 4.5 h, higher = more signal, called active from +8 up or from −8 down
[14] = forskolin-driven CRE-LacZ activity in PC12 – cell-based, CRE-LacZ reporter, forskolin-stimulated, primary screen (AID 1146); conditions: luminescence, 4.5 h, higher = more signal, called active from +8 up or from −8 down;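 note: PC12 cells with 6xCRE LacZ reporter stimulated by forskolin 10 µM; beta-galactosidase reporter signal reflecting CREB driven transcription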
[15] = biological target: Streptavidin (Streptomyces avidinii) (UniProt P22629); assay: compounds binding control protein streptavidin – biophysical, small-molecule microarray, 635/667 nm fluorescence, artefact control for SMM compound annotation, primary screen (AID 1147); conditions: higher = more signal;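 note: signal reflects streptavidin binding to arrayed compounds as a control protein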
Sequence of Streptavidin (Streptomyces avidinii) (P22629 whole entry, looked up): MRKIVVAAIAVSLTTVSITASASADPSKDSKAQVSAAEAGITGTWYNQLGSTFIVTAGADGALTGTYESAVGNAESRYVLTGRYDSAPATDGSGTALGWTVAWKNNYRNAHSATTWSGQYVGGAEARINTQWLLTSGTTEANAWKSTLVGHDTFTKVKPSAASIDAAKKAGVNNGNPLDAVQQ

[16] = probe aInhba binding on compound microarray – biochemical, small-molecule microarray, 635/667 nm fluorescence, primary screen (AID 1148); conditions: higher = more signal;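 note: score merges 667nm spot fluorescence with signal-to-noise for antibody binding to printed compounds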
Torsin-1A (Homo sapiens) [17] = biological target: Torsin-1A (Homo sapiens) (UniProt O14656); assay: TOR1A wild-type binding on microarray – cell lysate, small-molecule microarray, lysate, 635/667 nm, primary screen (AID 1149); conditions: COS7 hTOR1A-WT lysate, 635 nm fluorescence, higher = more signal
Sequence of Torsin-1A (Homo sapiens) (O14656 whole entry, looked up): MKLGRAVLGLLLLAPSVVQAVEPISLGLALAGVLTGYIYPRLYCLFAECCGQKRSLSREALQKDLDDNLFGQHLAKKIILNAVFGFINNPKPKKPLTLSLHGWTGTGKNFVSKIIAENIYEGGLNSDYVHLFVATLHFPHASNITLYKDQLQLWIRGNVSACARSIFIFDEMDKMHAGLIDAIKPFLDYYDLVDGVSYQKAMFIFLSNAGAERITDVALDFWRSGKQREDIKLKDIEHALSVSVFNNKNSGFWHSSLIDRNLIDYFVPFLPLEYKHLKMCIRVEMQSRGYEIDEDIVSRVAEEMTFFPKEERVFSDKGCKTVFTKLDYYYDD

Torsin-1A (Homo sapiens) [18] = biological target: Torsin-1A (Homo sapiens) (UniProt O14656); assay: torsin A mutant lysate binding on microarrays – cell lysate, small-molecule microarray, COS7 lysate, 635/667 nm fluorescence, primary screen (AID 1150); conditions: COS7 hTOR1A mutant lysate, 635 nm fluorescence, higher = more signal;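 note: score pools 667 nm emission and signal to noise measuring lysate protein binding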
[19] = system: Sonic hedgehog protein (Shh); assay: Sonic hedgehog microarray binding compounds – biochemical, small-molecule microarray, 635/667 nm fluorescence, primary screen (AID 1151); conditions: 635 nm fluorescence, higher = more signal;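 note: Shh protein binding to compounds spotted on small-molecule microarray slides; score combines spot fluorescence intensity with signal-to-noise across triplicate slides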

| SMILES | composite z-score [1] | composite z-score [2] | composite z-score [3] | composite z-score [4] | composite z-score [5] | composite z-score [6] | z-score [7] | composite z-score (Lefty1) | composite z-score [8] | z-score [9] | composite z-score [10] | z-score [11] | z-score [12] | z-score [13] | z-score [14] | composite z-score [15] | composite z-score [16] | composite z-score (Torsin-1A (Homo sapiens) [17]) | composite z-score (Torsin-1A (Homo sapiens) [18]) | composite z-score [19] |
| --- | --- | --- | --- | --- | --- | --- | --- | --- | --- | --- | --- | --- | --- | --- | --- | --- | --- | --- | --- | --- |
| C=CCN1C(=O)[C@@]2(O[C@@H](CCO)[C@H]([Si](C)(C)c3ccc(OC)cc3)[C@H]2C)c2cc(NC(=O)[C@H](C)O)ccc21 | 2.01 | 1.19 | 1.38 | 0.114 | 0.346 | 0.0211 | 2.74 | 0.582 | 0.98 | -0.676 (inactive) | 0.442 | -5.04 (inactive) | -0.856 (inactive) | 17.4 (active) | -0.213 (inactive) | 0.0832 | -0.0695 | 0.923 | 1.01 | 1.46 |
| CCOC(=O)C1=CCC(c2cccc(Cl)c2)O1 (stereo not given) | 0.433 | 0.54 | -0.192 | 0.2 | -0.0085 | -0.505 | -1.14 | -0.0196 | 0.225 | 1.7 (inactive) | -0.0719 | -4.6 (inactive) | -1.23 (inactive) | -0.471 (inactive) | 0.0691 (inactive) | -0.164 | 0.0541 | 0.368 | 0.263 | -0.549 |
| C=C(/C(=C/C[C@@H](OC(=O)c1ccncc1)c1cccc(OCCO)c1)c1cc(C(=O)OC)ccc1OC)C(C)C | 1.01 | 1.13 | -0.165 | 0.366 | 0.525 | 1.43 | 4.89 | 0.879 | 0.487 | -1.88 (inactive) | -0.0958 | -1.82 (inactive) | -0.634 (inactive) | 26.8 (active) | -1.07 (inactive) | 0.179 | -0.0695 | 0.227 | 0.868 | 1.64 |
| C[N+](C)(C)CCCC[C@@H]1NC(=O)[C@@H]2C[C@H](C(=O)O)[C@H](c3cccc(OCCO)c3)N2C1=O | 0.0065 | -0.586 | -0.466 | -1.46 | 1.45 | 1.5 | 1.08 | 0.135 | 0.218 | -1.99 (inactive) | -0.0257 | -0.63 (inactive) | -0.773 (inactive) | -0.671 (inactive) | -0.471 (inactive) | -1.01 | -0.179 | 0.405 | 0.171 | 0.976 |
| C=CC[C@@]1(C(=O)NCC(O)CO)N=C(c2ccc(OCCCO)cc2)O[C@@H]1c1ccccc1 (stereo not given in full) | 1.98 | 0.932 | 0.307 | 0.543 | 1.44 | 1.02 | 1.01 | 0.0457 | 1.27 | -1.31 (inactive) | 1.19 | -0.834 (inactive) | 0.627 (inactive) | 0.685 (inactive) | -0.458 (inactive) | 0.145 | 0.524 | 0.373 | 2.47 | -0.702 |
| C=CCNC(=O)[C@H]1[C@@H]2C(=O)O[C@@H](c3ccccc3)[C@@H](c3ccccc3)N2[C@@H](c2ccc(OCCO)cc2)[C@]12C(=O)N(C(=O)OCCOC)c1ccc(C#CC3=CCCCC3)cc12 | 1.56 | 1.2 | 0.485 | 0.968 | 1.17 | 1.25 | -0.615 | 0.949 | 1.17 | -1.77 (inactive) | -0.0184 | -4.77 (inactive) | 1.09 (inactive) | -0.0647 (inactive) | -0.638 (inactive) | 0.716 | 0.18 | 0.689 | 0.868 | 1.32 |
| C=CC[C@]1(C(=O)N2CCOCC2)N=C(c2ccc(OCCCO)cc2)O[C@H]1c1ccccc1CN=[N+]=[N-] | 1.82 | 1.21 | 0.88 | 0.97 | 1.28 | 0.95 | 1.64 | 1.05 | 0.845 | -1.46 (inactive) | 0.662 | -3.25 (inactive) | 0.112 (inactive) | 3.51 (inactive) | -0.745 (inactive) | 1.06 | 0.455 | 0.689 | 1.1 | 0.871 |
| CC(C)(C)N1CC=CC23O[C@@H]4C=CCCOC(=O)C4[C@H]2C(=O)N(CCCO)[C@@H]3C1=O (stereo not given in full) | -1.89 | -1.75 | -0.491 | -1.66 | -0.103 | -0.464 | -0.754 | -0.292 | -1.96 | -0.0881 (inactive) | -0.213 | -2.5 (inactive) | -0.93 (inactive) | 0.451 (inactive) | -0.178 (inactive) | -1.33 | -0.23 | -0.253 | -0.663 | 0.398 |
| CC1CC/C=C\[C@H]2OC34C=CCN(c5ccc(Cl)cc5)C(=O)[C@H]3N(C(CO)C(C)C)C(=O)[C@]4(C)C2C(=O)O1 (stereo not given in full) | 0.776 | -0.512 | -0.432 | -0.787 | -0.648 | -0.87 | 0.34 | -0.626 | -0.281 | -0.391 (inactive) | -0.293 | 0.24 (inactive) | 0.971 (inactive) | 0.199 (inactive) | -0.27 (inactive) | -1.17 | -0.128 | 1.3 | 1.45 | 0.14 |
| COC(=O)[C@@]1(Cc2ccc(OC)cc2)[C@H]2c3cc(C(=O)N4CCCC4)n(Cc4ccc(C)o4)c3C[C@H]2CN1C(=O)c1ccccc1 | 0.849 | 1.2 | -0.0727 | -0.369 | 1.09 | -0.648 | -3.11 | -0.211 | 0.26 | -22.4 (active) | 0.989 | -5.19 (inactive) | -0.101 (inactive) | -0.758 (inactive) | -2.15 (inactive) | 0.458 | 0.505 | -1.39 | 0.285 | -0.754 |
